Results taken from the supplement of paper PMC12669032.

What was measured:
Assay in all cases: growth AUC relative to DMSO control (median of replicates) (fraction); higher = more growth (less inhibition), active = hit call of the paper
Conditions in all cases: 20 µM; 24 h;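 active = AUC reduced over 20% with Padj below 0.05 in at least 2 of 3 replicates; inactive = otherwise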
Akkermansia muciniphila = tested on: Akkermansia muciniphila
Outline: (§1)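 Gut bacteria were grown singly in mGAM at 37 °C without oxygen, from OD600 0.05, alongside 20 µM compound in 1% DMSO, and OD600 was read each hour for 24 h. Area under the growth curve was normalised to the median of solvent-only wells per plate, or to row and column medians on the industrial chemical plate. The minimum OD was set to 0 beforehand, and the reported value is the median of three biological replicates grown on separate days.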

Bacteroides caccae = tested on: Bacteroides caccae
Outline: as §1

Bacteroides clarus = tested on: Bacteroides clarus
Outline: as §1

Bacteroides dorei = tested on: Bacteroides dorei
Outline: as §1

Bacteroides stercoris = tested on: Bacteroides stercoris
Outline: as §1

[1] = tested on: Bacteroides thetaiotaomicron
Outline: as §1

Bacteroides uniformis = tested on: Bacteroides uniformis
Outline: as §1

[2] = tested on: Bifidobacterium longum subsp. longum
Outline: as §1

Clostridium difficile = tested on: Clostridium difficile
Outline: as §1

Collinsella aerofaciens = tested on: Collinsella aerofaciens
Outline: as §1

Measured: growth AUC

CCOP(=S)(NC(C)CC)Oc1cc(C)ccc1[N+](=O)[O-] (stereo not given)
inactive: Akkermansia muciniphila 0.974 | Bacteroides caccae 0.947 | Bacteroides clarus 0.946 | Bacteroides dorei 1.01 | Bacteroides stercoris 0.865 | [1] 0.955 | Bacteroides uniformis 0.917 | [2] 0.965 | Clostridium difficile 1.03 | Collinsella aerofaciens 0.985

Cc1ccccc1C(=O)Nc1cccc(OC(C)C)c1
inactive: Akkermansia muciniphila 0.926 | Bacteroides caccae 1.01 | Bacteroides clarus 0.992 | Bacteroides dorei 1 | Bacteroides stercoris 0.993 | [1] 0.928 | Bacteroides uniformis 0.945 | [2] 1.02 | Clostridium difficile 0.984 | Collinsella aerofaciens 1

CNC(=O)Oc1cc(C)cc(C(C)C)c1
inactive: Akkermansia muciniphila 0.995 | Bacteroides caccae 0.969 | Bacteroides clarus 0.982 | Bacteroides dorei 0.973 | Bacteroides stercoris 0.938 | [1] 0.967 | Bacteroides uniformis 1.04 | [2] 1.19 | Clostridium difficile 0.93 | Collinsella aerofaciens 0.952

CCOC(=O)CCN(SN(C)C(=O)Oc1cccc2c1OC(C)(C)C2)C(C)C
inactive: Akkermansia muciniphila 1.1 | Bacteroides caccae 1.04 | Bacteroides clarus 0.985 | Bacteroides dorei 1 | Bacteroides stercoris 0.982 | [1] 1.02 | Bacteroides uniformis 1.05 | [2] 1.01 | Clostridium difficile 0.999 | Collinsella aerofaciens 0.978

COP(=S)(NC(C)C)Oc1ccccc1C(=O)OC(C)C (stereo not given)
inactive: Akkermansia muciniphila 1.07 | Bacteroides caccae 0.991 | Bacteroides clarus 0.93 | Bacteroides dorei 0.942 | Bacteroides stercoris 1.04 | [1] 0.907 | Bacteroides uniformis 0.872 | [2] 1.02 | Clostridium difficile 1.01 | Collinsella aerofaciens 1.01

Cc1ccc(NC(=O)c2snnc2C)cc1Cl
inactive: Akkermansia muciniphila 0.741 | Bacteroides caccae 0.968 | Bacteroides clarus 0.914 | Bacteroides dorei 1.03 | Bacteroides stercoris 0.879 | [1] 0.905 | Bacteroides uniformis 1.02 | [2] 0.898 | Clostridium difficile 1 | Collinsella aerofaciens 1.05

CNC(=O)ON=C(CSC)C(C)(C)C
inactive: Akkermansia muciniphila 0.989 | Bacteroides caccae 1.01 | Bacteroides clarus 0.992 | Bacteroides dorei 0.929 | Bacteroides stercoris 1 | [1] 0.986 | Bacteroides uniformis 1.04 | [2] 0.999 | Clostridium difficile 1 | Collinsella aerofaciens 0.983

CCS(=O)c1c(C#N)nn(-c2c(Cl)cc(C(F)(F)F)cc2Cl)c1N (stereo not given)
inactive: Akkermansia muciniphila 0.952 | Bacteroides caccae 1.04 | Bacteroides clarus 0.996 | Bacteroides dorei 1.01 | Bacteroides stercoris 1.04 | [1] 0.961 | Bacteroides uniformis 0.959 | [2] 1.01 | Clostridium difficile 1.02 | Collinsella aerofaciens 1.01

CC1(C)C(C=C(Cl)Cl)C1C(=O)OCc1cccc(Oc2ccccc2)c1 (mixture of isomers)
inactive: Akkermansia muciniphila 1.02 | Bacteroides caccae 0.991 | Bacteroides clarus 0.98 | Bacteroides dorei 1.01 | Bacteroides stercoris 1.07 | [1] 1.02 | Bacteroides uniformis 1.03 | [2] 0.957 | Clostridium difficile 1.01 | Collinsella aerofaciens 0.942

COC(=O)NCc1cc(/C(C)=N\OCc2cccc(C)n2)ccc1Cl
inactive: Akkermansia muciniphila 1.07 | Bacteroides caccae 0.936 | Bacteroides clarus 0.984 | Bacteroides dorei 0.949 | Bacteroides stercoris 0.939 | [1] 0.995 | Bacteroides uniformis 0.902 | [2] 1.03 | Clostridium difficile 0.968 | Collinsella aerofaciens 0.969

CCOc1cc(OP(=S)(OC)OC)nc(CC)n1
inactive: Akkermansia muciniphila 0.924 | Bacteroides caccae 1.03 | Bacteroides clarus 1 | Bacteroides dorei 1.01 | Bacteroides stercoris 1.13 | [1] 0.994 | Bacteroides uniformis 0.996 | [2] 1.01 | Clostridium difficile 0.997 | Collinsella aerofaciens 1.03

CCSC(C)CC1CC(=O)C(/C(CC)=N/OC/C=C/Cl)=C(O)C1 (mixture of isomers)
inactive: Akkermansia muciniphila 1.13 | Bacteroides caccae 1.05 | Bacteroides clarus 1.03 | Bacteroides dorei 1.01 | Bacteroides stercoris 1.11 | [1] 1.01 | Bacteroides uniformis 1.02 | [2] 1.01 | Clostridium difficile 1.04 | Collinsella aerofaciens 1.04

Cc1[nH]c(=O)n(C(C)(C)C)c(=O)c1Cl
inactive: Akkermansia muciniphila 1.07 | Bacteroides caccae 1 | Bacteroides clarus 0.993 | Bacteroides dorei 0.96 | Bacteroides stercoris 0.979 | [1] 1 | Bacteroides uniformis 0.981 | [2] 0.978 | Clostridium difficile 0.997 | Collinsella aerofaciens 0.924

N#Cc1c[nH]cc1-c1cccc2c1OC(F)(F)O2
inactive: Akkermansia muciniphila 0.837 | Bacteroides caccae 0.959 | Bacteroides clarus 0.918 | Bacteroides dorei 0.953 | Bacteroides stercoris 0.85 | [1] 0.953 | Bacteroides uniformis 0.999 | [2] 0.91 | Clostridium difficile 0.978 | Collinsella aerofaciens 0.992

Cc1cc(C(F)(C(F)(F)F)C(F)(F)F)ccc1NC(=O)c1cccc(I)c1C(=O)NC(C)(C)CS(C)(=O)=O
inactive: Akkermansia muciniphila 1.06 | Bacteroides caccae 1.2 | Bacteroides clarus 1.2 | Bacteroides dorei 1 | Bacteroides stercoris 0.937 | [1] 1.02 | Bacteroides uniformis 1.01 | [2] 1.06 | Clostridium difficile 0.92 | Collinsella aerofaciens 1.7

CNC(=O)Oc1ccccc1OC(C)C
inactive: Akkermansia muciniphila 0.914 | Bacteroides caccae 0.993 | Bacteroides clarus 0.977 | Bacteroides dorei 1.01 | Bacteroides stercoris 1.01 | [1] 0.975 | Bacteroides uniformis 0.979 | [2] 0.996 | Clostridium difficile 0.986 | Collinsella aerofaciens 0.955

c1cc2ccc3cccc4ccc(c1)c2c34
inactive: Akkermansia muciniphila 0.918 | Bacteroides caccae 0.992 | Bacteroides clarus 1 | Bacteroides dorei 0.997 | Bacteroides stercoris 1.01 | [1] 0.997 | Bacteroides uniformis 1.02 | [2] 0.948 | Clostridium difficile 0.959 | Collinsella aerofaciens 0.946

CCOC(=O)Nc1cccc(OC(=O)Nc2ccccc2)c1
inactive: Akkermansia muciniphila 0.899 | Bacteroides caccae 1.06 | Bacteroides clarus 0.961 | Bacteroides dorei 1 | Bacteroides stercoris 0.889 | [1] 0.998 | Bacteroides uniformis 0.95 | [2] 0.944 | Clostridium difficile 0.986 | Collinsella aerofaciens 0.977

CN=C=S
inactive: Akkermansia muciniphila 0.945 | Bacteroides caccae 1.01 | Bacteroides clarus 0.977 | Bacteroides dorei 0.988 | Bacteroides stercoris 1.07 | [1] 1 | Bacteroides uniformis 1 | [2] 1.05 | Clostridium difficile 1.01 | Collinsella aerofaciens 1.02

C=C(C)CN(CC)c1c([N+](=O)[O-])cc(C(F)(F)F)cc1[N+](=O)[O-]
inactive: Akkermansia muciniphila 0.843 | Bacteroides caccae 1.02 | Bacteroides clarus 0.965 | Bacteroides dorei 1.02 | Bacteroides stercoris 0.926 | [1] 0.998 | Bacteroides uniformis 0.968 | [2] 0.933 | Clostridium difficile 1.04 | Collinsella aerofaciens 1

CC1(C)C(C=C(Cl)Cl)[C@@H]1C(=O)O[C@@H](C#N)c1ccc(F)c(Oc2ccccc2)c1 (stereo not given in full)
inactive: Akkermansia muciniphila 0.998 | Bacteroides caccae 0.986 | Bacteroides clarus 1.01 | Bacteroides dorei 1.01 | Bacteroides stercoris 0.992 | [1] 1 | Bacteroides uniformis 0.976 | [2] 0.983 | Clostridium difficile 0.996 | Collinsella aerofaciens 0.96

CCC(C)c1ccccc1OC(=O)NC (stereo not given)
inactive: Akkermansia muciniphila 0.869 | Bacteroides caccae 1.03 | Bacteroides clarus 0.975 | Bacteroides dorei 1.01 | Bacteroides stercoris 0.961 | [1] 0.981 | Bacteroides uniformis 0.978 | [2] 0.976 | Clostridium difficile 1 | Collinsella aerofaciens 0.986

Cn1cc(-c2ccccc2)c(=O)c(-c2cccc(C(F)(F)F)c2)c1
inactive: Akkermansia muciniphila 0.9 | Bacteroides caccae 0.923 | Bacteroides clarus 0.999 | Bacteroides dorei 1.01 | Bacteroides stercoris 1.06 | [1] 0.967 | Bacteroides uniformis 0.977 | [2] 1.04 | Clostridium difficile 0.994 | Collinsella aerofaciens 0.939

O=C(O)C(F)(F)C(F)(F)C(F)(F)C(F)(F)C(F)(F)C(F)(F)C(F)(F)C(F)(F)C(F)(F)F
inactive: Akkermansia muciniphila 0.991 | Bacteroides caccae 0.977 | Bacteroides clarus 0.933 | Bacteroides dorei 1.01 | Bacteroides stercoris 0.998 | [1] 1.1 | Bacteroides uniformis 1.02 | [2] 0.939 | Clostridium difficile 0.968 | Collinsella aerofaciens 0.984

O=[N+]([O-])c1ccc(Oc2ccc(C(F)(F)F)cc2[N+](=O)[O-])cc1
inactive: Akkermansia muciniphila 0.834 | Bacteroides caccae 0.929 | Bacteroides clarus 0.878 | Bacteroides dorei 0.88 | Bacteroides stercoris 1.05 | [1] 0.92 | Bacteroides uniformis 0.917 | [2] 0.936 | Clostridium difficile 1.02 | Collinsella aerofaciens 0.93

O=C(OC1CCCCC1)c1ccccc1C(=O)OC1CCCCC1
inactive: Akkermansia muciniphila 1 | Bacteroides caccae 0.967 | Bacteroides clarus 0.997 | Bacteroides dorei 0.985 | Bacteroides stercoris 1.09 | [1] 0.951 | Bacteroides uniformis 0.985 | [2] 1 | Clostridium difficile 0.995 | Collinsella aerofaciens 0.943

COC(=O)c1ccccc1S(=O)(=O)NC(=O)N(C)c1nc(C)nc(OC)n1
inactive: Akkermansia muciniphila 0.981 | Bacteroides caccae 0.984 | Bacteroides clarus 0.979 | Bacteroides dorei 0.984 | Bacteroides stercoris 1.05 | [1] 0.99 | Bacteroides uniformis 1 | [2] 1.01 | Clostridium difficile 0.984 | Collinsella aerofaciens 1.03

CNC(=O)Oc1cc(C)c(N(C)C)c(C)c1
inactive: Akkermansia muciniphila 1.02 | Bacteroides caccae 1.03 | Bacteroides clarus 0.971 | Bacteroides dorei 1.04 | Bacteroides stercoris 0.852 | [1] 0.995 | Bacteroides uniformis 1 | [2] 0.991 | Clostridium difficile 1.1 | Collinsella aerofaciens 0.995
